In PubChem BioAssay (NCI) one finds growth data, which are given here for 36 molecules.

This is part of a sample that, as a whole, favours compounds with a hit. Of some 83,000 tested, about 20% had one in any assay.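 Each cell line was grown in a 96-well plate and treated with one concentration of compound for 48 hours. Values below 10 were considered active.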 Values without a mark were called inactive. Active and inactive are the calls of the source.

This assay concerns HL-60(TB) leukemia. The experiment in a line: NCI-60 one-dose screen, 48 h (100 = growth as untreated, 0 = no growth, -100 = all killed). The settings on record: 10 µM unless noted.
`CC(C)C1C2=C(NCCN1C(=O)c1ccncc1)C(C)(C)N(Cc1ccccc1)C2=O` (stereo unspecified): the growth is 87.3%.
The value for `CCCCCCOC(=O)CC1=C(C)/C(=C/c2[nH]c(-c3ccc[nH]3)cc2OC)N=C1C` was -42.7% (active); that for `CCc1nc(N)nc(N)c1C#CC(C)c1ccc(-c2ccncc2)cc1Cl` (stereo unspecified) was -19.9% (active).
Under `COc1cc(CN(c2ccc(Cl)cc2)C2OC(=O)c3ccccc32)cc(OC)c1OC` (stereo unspecified) stands 21.7%; under `COc1cc2c(cc1OCCCN1CCN(CCCOc3cc4c(cc3OC)C(=O)N3CC(F)(F)C[C@H]3C=N4)CC1)N=C[C@@H]1CC(F)(F)CN1C2=O`, 15.7%; under `O=C(N/N=C/[C@@H](O)[C@H](O)[C@H](O)CO)c1ccc(NC(=O)c2cccnc2)cc1`, 99.4%.
The value for `CN(C)c1ccc2cc(-c3nc4ccccc4s3)c(N)nc2c1` was 0.561% (active); that for `CC1CN(Cc2ccccc2)C(=O)NC1=O` (stereo unspecified) was 88.7%; that for `CNC(=O)c1cc(Oc2ccc3c(c2)sc2nc(-c4ccc(Cl)c(C(F)(F)F)c4)cn23)ccn1` was 35.8%.
As to `CCCCCCNC(=O)Nc1ncnc2c1ncn2-c1ccccc1`, the growth is 109%.
Under `O=C(O)COc1ccccc1F` stands 104%.
With `COc1ccc(/C=N/C2=C(C#N)C(c3ccccc3)c3ccc4ccccc4c3O2)cc1` (stereo unspecified), the growth was 1.71% (active).
As to `COC(=O)/C=C1\S/C(=N\NC(=O)c2cc3ccc2/C=C\c2ccc(cc2)/C=C\3)N(Cc2ccccc2)C1=O`, the growth is -5.46% (active).
On to `Cc1ccc(/C=C/C(=O)Nc2ncc(Cc3ccc(F)cc3)s2)o1`, for which the growth is 2.75% (active).
Turning to `O=C1OCC2=C1C(c1cccc(Br)c1)c1cc3c(cc1N2CCO)CCC3` (stereo unspecified), the growth was -25.5% (active).
Under `Cc1cccc(C)c1-c1cc(Cc2ccc(Cl)cc2)c(=O)[nH]n1` stands 90.8%; under `C=C1C(=O)O[C@H]2[C@H]1CC/C(CNS(=O)(=O)c1ccc3ccccc3c1)=C\CC[C@@]1(C)O[C@@H]21`, -48.4% (active).
Under `O=C1/C(=C/c2cn(-c3ccccc3)nc2-c2ccccc2)SC(=S)N1CCc1ccccc1` stands 102%; under `COC(=O)[C@H](C(C)C)n1c(=O)c2cc(OC)c(OC)cc2c2cnc3[nH]ccc3c21`, 16.1%.
As for `C[C@@H]1O[C@@H](O[C@@H]2C[C@H](c3ccc4c(c3O)C(=O)C3=C(C4=O)[C@@]4(O)C(=O)C[C@](C)(O)C[C@@]4(O)C=C3)O[C@H](C)[C@H]2O)C[C@H](O)[C@@H]1O`, the growth was 99.5%.
The value for `COc1ccc(Cc2nnc(Nc3nc4ccccc4s3)s2)cc1` was -32.7% (active); that for `C#CC(C(C)C)N(CCO)CCCC` (stereo unspecified) was 108%.
In the case of `CCOC(=O)c1sc(/N=C2\NC(=O)/C(=C/c3ccc(N4CCN(C)CC4)cc3)S2)nc1C`, the growth was 100%.
Take `C=C1c2nc3ccccc3n2C=C(c2ccc(Cl)cc2)N1Cc1ccccc1`: the growth is 60.1%.
The value for `Cn1cc(-c2nnc(-c3ccccc3)s2)c2cc(Br)cnc21` was 103%; that for `CCn1cc(-c2cc(-c3ccc(Cl)cc3)nc(N)n2)c(-c2ccc(Br)cc2)n1` was 77.7%.
Regarding `Cc1nc(N)[nH]c(=O)c1C`, the growth is 218%.
For the molecule `COC(=O)[C@@H](NC(=O)[C@@H](OC)[C@@H]1Cc2cc3cc(OC4CC(OC5CC(O)C(O)C(C)O5)C(O)C(C)O4)c(C)c(O)c3c(O)c2C(=O)[C@H]1OC1CC(OC2CC(OC3CC(C)(O)C(O)C(C)O3)C(O)C(C)O2)C(O)C(C)O1)C(C)C` (stereo partly specified), the growth was 52.4%.
Under `C=C(CNCCc1ccc(O)cc1)[C@@H]1CC[C@]2(CO)CC[C@]3(C)[C@H](CC[C@@H]4[C@@]5(C)CCC(N)C(C)(C)[C@@H]5CC[C@]43C)[C@@H]12` (stereo partly specified) stands -47% (active); under `COc1ccc(C(=S)N2CCN(c3ccc(Cl)cc3)CC2)cc1`, 89.7%; under `COc1ccc2nc(Cl)c(Cn3nnc(Cc4ccccc4)n3)cc2c1`, 56.6%.
The value for `CCN(CC)CCCNc1nccc2ccc(Cl)cc12` was 99.4%; that for `Cc1ccc2c(n1)C[C@H](C(C)(C)O)CC[C@H]2C` was 103%; that for `CCCCCCCCc1ccc(OCCOCC[N+](C)(C)CC)cc1` (tested in a mixture with another compound) was 2.54% (active).
Under `Nc1ccn(C2OC(F)(CO)C(O)C2F)c(=O)n1` (stereo unspecified) stands 12.2%; under `CCN(CC)CC(O)c1cc(-c2ccc(Cl)cc2)nc2c(C)c(Cl)ccc12` (stereo unspecified), -71.5% (active).
